T1: RBFOX1 RRM (Homo sapiens, UniProt Q9NWB1 109-208)
T1 sequence: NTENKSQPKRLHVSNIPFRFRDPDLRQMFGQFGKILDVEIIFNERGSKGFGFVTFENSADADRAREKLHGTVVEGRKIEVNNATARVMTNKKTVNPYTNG

B1: UUGCUAA (DNA:RNA)
RNA: GGGAGACCGGAAUUCAGAUUGUCCUUGCUAAUUAAAUCCCGUCGUAGCCACCA
DNA 1: CAATCTGAATTCCGGTCTCCC
DNA 2: TGGTGGCTACGACGGGATT
B2: CGACAAG (DNA:RNA)
RNA: B1 RNA with U25C, U26G, G27A, U29A, A31G
DNA 1: CAATCTGAATTCCGGTCTCCC
DNA 2: TGGTGGCTACGACGGGATT
B3: CCAUGCU (DNA:RNA)
RNA: GGGAGACCGGAAUUCAGAUUGUCCCCAUGCUUUAAAUCCCGUCGUAGCCACCA
DNA 1: CAATCTGAATTCCGGTCTCCC
DNA 2: TGGTGGCTACGACGGGATT
B4: AUGCACG (DNA:RNA)
RNA: B1 RNA with U25A, U29A, A30C, A31G
DNA 1: CAATCTGAATTCCGGTCTCCC
DNA 2: TGGTGGCTACGACGGGATT
B5: AUGCAUC (DNA:RNA)
RNA: B1 RNA with U25A, U29A, A30U, A31C
DNA 1: CAATCTGAATTCCGGTCTCCC
DNA 2: TGGTGGCTACGACGGGATT
B6: AUGCAUA (DNA:RNA)
RNA: B1 RNA with U25A, U29A, A30U
DNA 1: CAATCTGAATTCCGGTCTCCC
DNA 2: TGGTGGCTACGACGGGATT
B7: AUGCAUG (DNA:RNA)
RNA: B1 RNA with U25A, U29A, A30U, A31G
DNA 1: CAATCTGAATTCCGGTCTCCC
DNA 2: TGGTGGCTACGACGGGATT
B8: UAGCACC (DNA:RNA)
RNA: B1 RNA with U26A, U29A, A30C, A31C
DNA 1: CAATCTGAATTCCGGTCTCCC
DNA 2: TGGTGGCTACGACGGGATT
B9: UUGCACC (DNA:RNA)
RNA: B1 RNA with U29A, A30C, A31C
DNA 1: CAATCTGAATTCCGGTCTCCC
DNA 2: TGGTGGCTACGACGGGATT
B10: UUGCACG (DNA:RNA)
RNA: B1 RNA with U29A, A30C, A31G
DNA 1: CAATCTGAATTCCGGTCTCCC
DNA 2: TGGTGGCTACGACGGGATT
B11: AUGCACC (DNA:RNA)
RNA: B1 RNA with U25A, U29A, A30C, A31C
DNA 1: CAATCTGAATTCCGGTCTCCC
DNA 2: TGGTGGCTACGACGGGATT
B12: UACCACG (DNA:RNA)
RNA: B1 RNA with U26A, G27C, U29A, A30C, A31G
DNA 1: CAATCTGAATTCCGGTCTCCC
DNA 2: TGGTGGCTACGACGGGATT
B13: UAGCACG (DNA:RNA)
RNA: B1 RNA with U26A, U29A, A30C, A31G
DNA 1: CAATCTGAATTCCGGTCTCCC
DNA 2: TGGTGGCTACGACGGGATT
B14: AUCCACG (DNA:RNA)
RNA: B1 RNA with U25A, G27C, U29A, A30C, A31G
DNA 1: CAATCTGAATTCCGGTCTCCC
DNA 2: TGGTGGCTACGACGGGATT
B15: UUGCAGA (DNA:RNA)
RNA: B1 RNA with U29A, A30G
DNA 1: CAATCTGAATTCCGGTCTCCC
DNA 2: TGGTGGCTACGACGGGATT
B16: GUCCCAA (DNA:RNA)
RNA: B1 RNA with U25G, G27C, U29C
DNA 1: CAATCTGAATTCCGGTCTCCC
DNA 2: TGGTGGCTACGACGGGATT
B17: CAUUACG (DNA:RNA)
RNA: B3 RNA with C26A, A27U, G29A, U31G
DNA 1: CAATCTGAATTCCGGTCTCCC
DNA 2: TGGTGGCTACGACGGGATT
B18: UCACUCG (DNA:RNA)
RNA: B3 RNA with C25U, U28C, G29U, U31G
DNA 1: CAATCTGAATTCCGGTCTCCC
DNA 2: TGGTGGCTACGACGGGATT
B19: GUGCACG (DNA:RNA)
RNA: B1 RNA with U25G, U29A, A30C, A31G
DNA 1: CAATCTGAATTCCGGTCTCCC
DNA 2: TGGTGGCTACGACGGGATT
B20: ACGUGCG (DNA:RNA)
RNA: B3 RNA with C25A, A27G, U31G
DNA 1: CAATCTGAATTCCGGTCTCCC
DNA 2: TGGTGGCTACGACGGGATT
B21: GUGCACC (DNA:RNA)
RNA: B1 RNA with U25G, U29A, A30C, A31C
DNA 1: CAATCTGAATTCCGGTCTCCC
DNA 2: TGGTGGCTACGACGGGATT
B22: AGGUCUC (DNA:RNA)
RNA: B3 RNA with C25A, C26G, A27G, G29C, C30U, U31C
DNA 1: CAATCTGAATTCCGGTCTCCC
DNA 2: TGGTGGCTACGACGGGATT

Substitutions are numbered along the chain they refer to; changes in the protein carry UniProt numbers. Over roughly 16,000 sequences, “ka relative to ugcaugu” has its median near 0.0091; the highest 2% begin near 0.032. The list comes from a sample in which the highest values are over-represented; it also holds similar and randomly drawn sequences.

The target of this experiment is T1, RBFOX1 RRM. The experiment can be described thus: EMSA; HiTS-Eq, 1 nM pool, 10 min; buffer printed only for the single-RNA assays: 10 mM Tris pH 7.5, 150 mM NaCl, 3.4 mM EDTA, 0.001% NP-40, 30 C. As to conditions: tags: His6 N-terminal (pET28a); label: 5' 32P. A digest of the protocol:
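Purified RbFox RRM (wild type or mutant) was equilibrated for 10 min in 50 µL with 1 nM of a 5′-radiolabelled pool of RNA with 7 randomized nucleotides, its flanks annealed to DNA oligonucleotides, across increasing protein concentrations. Free RNA was separated by 8% native PAGE, excised, reverse-transcribed, PCR-barcoded and sequenced on an Illumina HiSeq 2500. Relative association constants came from read-count changes of each variant against the control reaction, normalised to the cognate motif.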
Background: A gel shift assay detects complexes by their altered migration in electrophoresis.
In the case of B1, the binding signal is 0.00861 KA relative to UGCAUGU.
For B2 the value was 0.00637 KA relative to UGCAUGU; for B3, 0.00802 KA relative to UGCAUGU; for B4, 0.361 KA relative to UGCAUGU.
Take B5: the binding signal was 0.015 KA relative to UGCAUGU.
With B6 the figure was 0.00891 KA relative to UGCAUGU.
With B7 the figure was 0.911 KA relative to UGCAUGU; with B8, 0.0118 KA relative to UGCAUGU.
B9: the binding signal was 0.0149 KA relative to UGCAUGU.
Take B10: the binding signal is 0.692 KA relative to UGCAUGU.
With B11 the figure was 0.0115 KA relative to UGCAUGU; with B12, 0.00532 KA relative to UGCAUGU; with B13, 0.0464 KA relative to UGCAUGU.
With B14 the figure was 0.0022 KA relative to UGCAUGU; with B15, 0.018 KA relative to UGCAUGU; with B16, 0.00597 KA relative to UGCAUGU.
With B17, the binding signal was 0.00857 KA relative to UGCAUGU.
For B18 the value was 0.00518 KA relative to UGCAUGU; for B19, 0.62 KA relative to UGCAUGU.
On to B20, for which the binding signal is 0.0166 KA relative to UGCAUGU.
With B21 the figure was 0.0178 KA relative to UGCAUGU.
For B22 the value was 0.0131 KA relative to UGCAUGU.

Source of the values: PMC9911399, “Two distinct binding modes provide the RNA-binding protein RbFox with extraordinary sequence specificity”.
